Test [1] can be described thus: P-glycoprotein substrates identified in KB-8-5-11 adenocarcinoma cell line, qHTS therapeutic library screen (AID 1346987). Also: nearly all actives have a fitted effect of over 65% in size. Also: potency is read from the fitted curve at half-maximal effect. As to activity change, negative = cytotoxicity: % is scaled to controls: 0 for no effect and ±100 for the full control effect. The method, boiled down:
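KB-8-5-11: colchicine-selected sub-line of KB-3-1 over-expressing P-gp; assay medium lacked colchicine. 72 h drug exposure at 37 degree C, CellTiter-Glo.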
In general terms: Quantitative high-throughput screening tests each substance at several concentrations.

For test [2], the system named is Zika virus NS2B-NS3 protease (unlinked complex). As to the kind of experiment: Primary screen GU Rhodamine qHTS for Zika virus inhibitors: Unlinked NS2B-NS3 protease assay (AID 1347159). Also: % is scaled to controls: 0 for no effect and ±100 for the full control effect; nearly all actives have a fitted effect of over 60% in size. The method, boiled down: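 Noncovalent NS2B hydrophilic domain/NS3 protease complex (25 nM final) in 10 mM Tris-HCl pH 8.0, 0.01% Tween 20, preincubated 15 min with compounds (up to 114 microM), then 1.5 microM Rhodamine110 substrate. Fluorescence change over 15 min fitted to 4-parameter Hill.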

Test [3] can be described thus: Primary fluorescence-based thiol-reactive (MSTI) qHTS assay for identification of artifact compounds. (AID 1845221). Also: nearly all actives have a fitted effect of over 65% in size. Also: potency is read from the fitted curve at half-maximal effect.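 As to activity change, negative = thiol reactive: thiol-reactive compounds lower the probe fluorescence signal.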 The method, boiled down: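 MSTI probe at 4 uM final in 2% DMSO/PBS pH 7.4; compounds, 1 h at room temperature in dark. Fluorescence Ex/Em 525/598 nm, normalised to Acetyl-MSTI and MSTI, fitted to 4-parameter Hill.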
A short description of test [4]: Primary redox qHTS assay for identification of artifact compounds. (AID 1845223).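 Also: 0% = DMSO and 100% = reference compound.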 An outline of the steps:
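Amplex Red (25 uM) and HRP (250 mU/mL) in HBSS, with compounds for 15 min, then 250 uM DTT for 30 min, room temperature, dark. Fluorescence 525/598 nm read; normalized to DMSO and 10 uM DA3003; Hill fit.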

A further test has as its system KB-3-1. As to the kind of experiment: Cytotoxic Profiling of Annotated Libraries Using Quantitative High-Throughput Screening (AID 1296008). Also: nearly all actives have a fitted effect of over 60% in size. Also: potency is read from the fitted curve at half-maximal effect. To be noted: Five cell lines viability, CellTiter-Glo ATP luminescence, 48-72 h; max response: stronger effect = lower value. An outline of the steps: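 Compounds were pin-transferred onto cells and incubated 48 or 72 hr at 37 degree Celsius, 95% humidity. CellTiter-Glo was added, plates sat 10 min at room temperature, then ATP-coupled luminescence was imaged as the viability read-out.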
In general terms: Cellular ATP, detected with luciferase, serves as a proxy for viable cell number.

In another test the test system is CAOV3. As to the kind of experiment: Primary qHTS to identify gynecologic anti-cancer compounds using libraries of approved drugs and bioactive compounds (AID 1345084). Also: nearly all actives have a fitted effect of over 55% in size. Also: potency is read from the fitted curve at half-maximal effect. As to activity change, negative = cytotoxicity: % is scaled to controls: 0 for no effect and ±100 for the full control effect. The conditions noted are these: Gynecologic cancer cell panel viability, ATPlite luminescence, 48 h; series mostly up to 57.5 µM. The method, boiled down: (§1)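 Cells, 1,000 per well, plated 16 h, then exposed 48 h at 37 C to compounds. Viability by ATPlite luminescence after 15 min at room temperature.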

A further test has as its system HeLa. The test is described as above. The conditions noted are these: Gynecologic cancer cell panel viability, ATPlite luminescence, 48 h; series mostly up to 57.5 µM. The method, boiled down: as §1
Test [5] can be described thus: P-glycoprotein substrates identified in KB-3-1 adenocarcinoma cell line, qHTS therapeutic library screen (AID 1346986). Also: nearly all actives have a fitted effect of over 60% in size. The method, boiled down: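 KB-3-1 parental cells and P-gp-overexpressing KB-8-5-11 (colchicine omitted during assay) plated at 500 cells/well, dosed in dose-response, incubated 72 h at 37 degree C. CellTiter-Glo luminescence read; KB-8-5-11 also tested with tariquidar.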

A further test deals with SKOV3. As to the kind of experiment: Primary qHTS to identify gynecologic anti-cancer compounds using libraries of approved drugs and bioactive compounds (AID 1345084). Also: nearly all actives have a fitted effect of over 55% in size. Also: potency is read from the fitted curve at half-maximal effect. As to activity change, negative = cytotoxicity: % is scaled to controls: 0 for no effect and ±100 for the full control effect. The conditions noted are these: Gynecologic cancer cell panel viability, ATPlite luminescence, 48 h; series mostly up to 57.5 µM. An outline of the steps:
as §1

Test [6] can be described thus: Primary qHTS for inhibitors of nuclear receptor binding SET domain protein 2 (NSD2) in an RCH-ACV wild type WT cells (2C) (AID 1645877). Also: nearly all actives have a fitted effect of over 70% in size. Also: potency is read from the fitted curve at half-maximal effect. As to activity change, negative = cell killing: % is scaled to controls: 0 for no effect and ±100 for the full control effect.
Test [7] has as its target Cytochrome P450 2D6 (Homo sapiens) (UniProt P10635). As to the kind of experiment: Cytochrome P450 family 2 subfamily D member 6 (CYP2D6) small molecule antagonists: luciferase biochemical (cell-free) qHTS assay (AID 1645840; active = well fitted curve in the direction sought with a large enough effect in the repeat runs; an effect the other way counts as inactive or inconclusive; also: % is scaled to controls: 0 for no effect and ±100 for the full control effect; nearly all actives have a fitted effect of over 55% in size). The method, boiled down:
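P450-Glo luminescent screen: recombinant CYP2D6 enzyme–proluciferin substrate mix preincubated with compound 10 min at room temperature, then NADPH regeneration added for 1 h at room temperature. Detection reagent added for 20 min; luciferin light read as relative luminescence units.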

In test [8] the target is Cytochrome P450 2C9 (Homo sapiens) (UniProt P11712). As to the kind of experiment: Cytochrome P450 family 2 subfamily C member 9 (CYP2C9) small molecule antagonists: luciferase biochemical (cell-free) qHTS assay (AID 1645842; active = well fitted curve in the direction sought with a large enough effect in the repeat runs; an effect the other way counts as inactive or inconclusive; also: nearly all actives have a fitted effect of over 55% in size; also: potency is read from the fitted curve at half-maximal effect). The method, boiled down:
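Luminescence, after 20 min with luciferin detection reagent, reflected CYP2C9 turnover during a 1 h NADPH-driven reaction at 37C. Enzyme-substrate mix contained 0.4% bovine serum albumin and was preincubated with compound 10 min at room temperature.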

For test [9], the target named is Catechol O-methyltransferase (Homo sapiens) (UniProt P21964). As to the kind of experiment: Confirmatory Screen for Target Class Profiling of Small Molecule Inhibitors of Methyltransferases (AID 1745852; calls by dose curve; also: potency is read from the fitted curve at half-maximal effect). The conditions noted are these: MTase-Glo luminescence, SAH detection, recombinant enzyme; measured here: COMT max response; stronger effect = lower value.
Sequence of Catechol O-methyltransferase (Homo sapiens) (P21964 whole entry, looked up): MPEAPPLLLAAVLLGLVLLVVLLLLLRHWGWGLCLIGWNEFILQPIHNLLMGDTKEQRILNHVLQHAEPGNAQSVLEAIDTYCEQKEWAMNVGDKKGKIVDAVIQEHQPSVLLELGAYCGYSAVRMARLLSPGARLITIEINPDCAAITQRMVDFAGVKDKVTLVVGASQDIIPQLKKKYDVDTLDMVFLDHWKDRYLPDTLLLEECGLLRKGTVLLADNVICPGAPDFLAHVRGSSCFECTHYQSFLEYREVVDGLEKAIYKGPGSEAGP
The target in test [10] is Guanidinoacetate N-methyltransferase (Homo sapiens) (UniProt Q14353). The description is as above. The conditions noted are these: activity change, negative = inhibition: at 57.3 µM (top of the series) unless noted.
The target in test [11] is Nicotinamide N-methyltransferase (Homo sapiens) (UniProt P40261). The test is described as above. To be noted: MTase-Glo luminescence, SAH detection, recombinant enzyme; measured here: NNMT max response; stronger effect = lower value.
Sequence of Nicotinamide N-methyltransferase (Homo sapiens) (P40261 whole entry, looked up): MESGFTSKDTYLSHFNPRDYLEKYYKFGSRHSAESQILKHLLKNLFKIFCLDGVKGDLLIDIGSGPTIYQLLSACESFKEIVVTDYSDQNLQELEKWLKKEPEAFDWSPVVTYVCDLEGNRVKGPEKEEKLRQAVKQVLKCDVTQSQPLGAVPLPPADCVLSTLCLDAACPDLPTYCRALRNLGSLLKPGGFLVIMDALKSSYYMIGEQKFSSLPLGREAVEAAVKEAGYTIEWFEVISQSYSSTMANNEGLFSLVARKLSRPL
In test [12] the target is Phenylethanolamine N-methyltransferase (Homo sapiens) (UniProt P11086). The description is as above. To be noted: MTase-Glo luminescence, SAH detection, recombinant enzyme; measured here: PNMT max response; stronger effect = lower value.
Sequence of Phenylethanolamine N-methyltransferase (Homo sapiens) (P11086 whole entry, looked up): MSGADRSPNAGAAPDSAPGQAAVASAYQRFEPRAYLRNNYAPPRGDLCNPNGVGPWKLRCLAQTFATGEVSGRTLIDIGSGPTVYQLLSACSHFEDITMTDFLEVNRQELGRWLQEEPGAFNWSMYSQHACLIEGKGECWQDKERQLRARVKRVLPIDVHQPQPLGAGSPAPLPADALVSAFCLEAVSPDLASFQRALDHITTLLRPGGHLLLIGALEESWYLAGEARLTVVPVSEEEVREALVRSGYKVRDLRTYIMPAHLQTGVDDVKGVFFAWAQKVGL

Results filed as inconclusive are left out. The source made the active and inactive calls. Unless noted, calls follow the shape of the dose curve; as a rule, active = well fitted curve in the direction sought with a large enough effect; inconclusive = small, poorly fitted or top-dose-only effect, or another doubt; inactive = no such curve, though single readings can be large; an effect the other way counts as inactive or inconclusive.

Results on 13 molecules are retold here after PubChem BioAssay (NCATS).

Sequence of Cytochrome P450 2C9 (Homo sapiens) (P11712 whole entry, looked up): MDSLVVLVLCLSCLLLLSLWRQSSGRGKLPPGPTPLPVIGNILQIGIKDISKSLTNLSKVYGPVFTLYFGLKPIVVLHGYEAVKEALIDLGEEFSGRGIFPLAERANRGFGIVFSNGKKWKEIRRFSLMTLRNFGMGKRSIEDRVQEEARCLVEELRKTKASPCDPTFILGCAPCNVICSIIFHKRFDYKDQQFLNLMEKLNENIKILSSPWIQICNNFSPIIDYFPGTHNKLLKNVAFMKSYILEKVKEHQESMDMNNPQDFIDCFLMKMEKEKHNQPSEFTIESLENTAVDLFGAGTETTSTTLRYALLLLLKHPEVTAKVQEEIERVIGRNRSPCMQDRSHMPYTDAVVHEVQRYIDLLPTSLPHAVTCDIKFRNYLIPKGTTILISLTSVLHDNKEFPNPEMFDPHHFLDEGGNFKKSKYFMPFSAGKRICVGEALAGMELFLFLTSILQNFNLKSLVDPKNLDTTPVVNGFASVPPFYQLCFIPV
Sequence of Cytochrome P450 2D6 (Homo sapiens) (P10635 whole entry, looked up): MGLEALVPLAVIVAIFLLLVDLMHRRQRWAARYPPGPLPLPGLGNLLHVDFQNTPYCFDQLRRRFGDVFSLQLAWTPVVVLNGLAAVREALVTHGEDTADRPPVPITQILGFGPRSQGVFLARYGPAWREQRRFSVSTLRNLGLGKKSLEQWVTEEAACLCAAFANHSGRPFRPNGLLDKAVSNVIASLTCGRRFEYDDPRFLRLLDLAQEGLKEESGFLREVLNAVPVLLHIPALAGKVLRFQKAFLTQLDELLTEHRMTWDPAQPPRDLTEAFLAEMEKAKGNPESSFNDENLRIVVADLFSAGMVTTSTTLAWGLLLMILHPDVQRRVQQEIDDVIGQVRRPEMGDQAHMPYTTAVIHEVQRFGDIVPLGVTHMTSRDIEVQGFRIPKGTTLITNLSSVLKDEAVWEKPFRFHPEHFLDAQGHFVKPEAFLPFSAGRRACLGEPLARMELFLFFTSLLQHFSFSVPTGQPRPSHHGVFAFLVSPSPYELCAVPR

For `CC(=O)OC[C@]12C[C@H](O)C(C)=C[C@H]1O[C@@H]1[C@H](O)[C@@H](OC(C)=O)[C@@]2(C)[C@]12CO2`, the Potency in test [1] was 14.3 nM (active); with KB-3-1, 32.1 nM (active). Further, the Potency entry in [2], in test [3] and in test [4] was “inactive” in each case.

Consider `CC(=O)OC[C@]12C[C@H](OC(=O)CC(C)C)C(C)=C[C@H]1O[C@@H]1[C@H](O)[C@@H](OC(C)=O)[C@@]2(C)[C@@]12CO2`, for which the Potency in test [1] was 25.2 nM (active); in the test with KB-3-1, 35.5 nM (active); with CAOV3 it was 89.1 nM (active); with HeLa, 158 nM (active). In addition, the Potency entry in [2], in test [3] and in [4] was “inactive” throughout.

As to `CC1CCCC(=O)CCC/C=C/c2cc(O)cc(O)c2C(=O)O1` (centres undefined), the Potency entry (in [5]; in test [1]; in the test with CAOV3; in the test on HeLa; in the test with SKOV3) was “inactive” throughout. Also, in [3], the Potency was 14700 nM (active). Moreover, in the test with KB-3-1, the outcome is “inactive”.

Regarding `COC1CC(O[C@H]2CC[C@]3(C)C4CC[C@]5(C)[C@@H](C6=CC(=O)OC6)[C@@H](OC(C)=O)C[C@]5(O)C4CC[C@@H]3C2)OC(C)C1O[C@@H]1O[C@H](CO)[C@@H](O)[C@H](O)[C@H]1O` (some centres undefined), the Potency was 544 nM (active) in test [1]; 483 nM (active) in test [6]; 862 nM (active) in the test with KB-3-1; 1120 nM (active) in the test with CAOV3; 891 nM (active) in the test with SKOV3.

In the case of `CC[C@H]1C2CC3[C@@H]4N(C)c5ccccc5[C@]45C[C@@H]([C@H]2[C@H]5O)N3[C@@H]1O`, the Potency entry (in test [1]; in [6]; in [4]; in the test on CAOV3; in the test with SKOV3) was “inactive” each time. The max response with KB-3-1 is 0.117% (inactive).

Turning to `CC(=O)OC[C@]12C[C@H](OC(=O)CC(C)C)C(C)=C[C@H]1O[C@@H]1[C@H](O)C[C@@]2(C)[C@]12CO2`, the Potency result in [2], in test [3] and in test [4] was “inactive” in each case. The Potency is 317 nM (active) in [6], 709 nM (active) with KB-3-1, 4470 nM (active) in the test with CAOV3 and 3980 nM (active) with HeLa.

In the case of `O=C(OC[C@H]1O[C@@H](Oc2ccc(O)cc2CO)[C@H](O)[C@@H](O)[C@@H]1O)c1ccccc1`, the Potency result (in test [1]; in test [4]; in the test on CAOV3) was “inactive” throughout. Further, in test [3], the Potency is 3670 nM (active). For the same molecule, the max response in the test with KB-3-1 was 4.17% (inactive).

As to `CO[C@H]1C[C@H](O[C@H]2CC[C@@]3(C)C(=CCC4C3CC[C@]3(C)[C@@H](C5=CC(=O)OC5)CC[C@]43O)C2)O[C@@H](C)[C@@H]1O[C@@H]1O[C@H](CO[C@@H]2O[C@H](CO)[C@@H](O)[C@H](O)[C@H]2O)[C@@H](O)[C@H](O)[C@H]1O` (some centres undefined), the activity change, negative = cytotoxicity in test [1] was 3.8% [at 9.29 µM] (inactive); in the test with CAOV3, 17.9% [at 11.6 µM] (inactive); in the test with HeLa, 1.26% [at 11.6 µM] (inactive). Moreover, the Potency entry in [2] is “inactive”. For the same molecule, the activity change, negative = cell killing in [6] was -4.53% [at 9.23 µM] (inactive). In addition, the activity change, negative = thiol reactive in [3] is 94.1% [at 11.5 µM] (inactive). For the same molecule, the redox activity (% of DA3003) in test [4] was 8.54% [at 11.5 µM] (inactive). Besides, in the test on KB-3-1, the max response is 4.69% (inactive).

Take `CO[C@H]1[C@@H](O)[C@@H](C)O[C@@H](O[C@@H]2C=C3C(OC(C)=O)CC4(O)C(CC[C@]5(C)[C@@H](C6=CC(=O)OC6)CC[C@]45O)[C@@]3(C)CC2)[C@@H]1O` (some centres undefined): the Potency in test [1] was 193 nM (active); in test [6], 85.8 nM (active); with KB-3-1 it was 385 nM (active); in the test with CAOV3, 501 nM (active); in the test with SKOV3, 282 nM (active). Moreover, the Potency result in [2], in test [3] and in test [4] was “inactive” each time.

As for `CC1=CC(=O)[C@@H](O)[C@]2(C)C3[C@@H](O)[C@@H]4OC(=O)[C@@H]([C@H]4C)[C@]3(C)C(=O)C[C@@H]12` (some centres undefined), the Potency is 3210 nM (active) in [1], 2260 nM (active) in [6] and 4530 nM (active) in the test on KB-3-1. Moreover, the Potency entry (in test [2]; in test [3]; with CAOV3; in the test with HeLa) was “inactive” each time.

As for `N#Cc1cn([C@@H]2O[C@H](CO)[C@H](O)[C@@H]2O)c2ncnc(N)c12`, the figures for the Potency (in test [1]; in [10]; in the test with KB-3-1) were 20.6 nM (active), 38300 nM (active) and 36.6 nM (active), respectively. The Potency entry in [2], in test [7], in [8] and in [4] was “inactive” each time. The results for the activity in test [9], in test [11] and in [12] were -98.2%, -89.8% and -99.9%, respectively.

On to `CCc1nn(C)c(C(=O)NCc2ccc(Oc3ccc(C)cc3)cc2)c1Cl`, for which the values for the Potency in [1] and in test [8] were 25900 nM (active) and 5350 nM (active), respectively. The Potency entry (in [2]; in [3]; in test [4]; with CAOV3) was “inactive” each time.

With `Nc1ncnc2c1ncn2[C@@H]1O[C@@H]2COP(O)(=S)O[C@H]2[C@H]1O` (some centres undefined), the activity change, negative = cytotoxicity was 2.93% [at 9.29 µM] (inactive) in test [1], 2.86% [at 11.6 µM] (inactive) in the test on CAOV3, 5.24% [at 11.6 µM] (inactive) in the test on HeLa and 33.4% [at 11.6 µM] (inactive) in the test with SKOV3. The activity change, negative = inhibition in [2] was 2.11% [at 19.1 µM] (inactive). The outcome in test [6] was “inactive [at 9.23 µM]”. In test [4], the redox activity (% of DA3003) is -10% [at 11.5 µM] (inactive). Moreover, the max response in the test on KB-3-1 was -0.196% (inactive).
